Rows were chosen to be rich in hits. Some 2.4% of all compounds tested hit in one or more screens of this group.
D2 antagonist = D2 dopamine receptor (human) antagonism. actives 2% (n = 340,000). HEK293 TREx D2 cells, calcium flux, dopamine EC80. AID 485344. P14416. inhibition, % at 10 µM; in the data active means inhibition above about 30%; inactive means below that, where a call was filed; further: 0% is about no effect
Target sequence (P14416 whole entry, looked up): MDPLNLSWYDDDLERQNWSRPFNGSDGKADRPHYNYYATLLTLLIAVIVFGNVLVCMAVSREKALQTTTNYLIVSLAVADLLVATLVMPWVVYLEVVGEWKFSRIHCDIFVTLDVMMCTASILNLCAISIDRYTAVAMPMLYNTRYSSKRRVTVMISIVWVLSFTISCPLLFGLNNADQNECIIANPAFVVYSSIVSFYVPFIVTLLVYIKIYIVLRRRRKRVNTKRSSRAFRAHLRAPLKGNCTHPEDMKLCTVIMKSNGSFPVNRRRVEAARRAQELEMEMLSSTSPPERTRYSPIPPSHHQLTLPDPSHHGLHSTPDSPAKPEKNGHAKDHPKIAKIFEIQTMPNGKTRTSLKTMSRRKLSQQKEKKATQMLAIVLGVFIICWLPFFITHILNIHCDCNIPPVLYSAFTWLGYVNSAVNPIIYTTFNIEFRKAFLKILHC
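Compounds are added to dye-loaded, induced HEK293 T-REx cells coupled to calcium release via D2; after a 3 min kinetic read an EC80 dopamine stimulus is given and fluorescence is recorded for 3 more min.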
D2 PAM-1 = potentiates the human D2 dopamine receptor allosterically | P14416 | DiscoveRx D2 beta-arrestin cells, luminescence, 90 min; 100% = 57 uM dopamine signal | potentiation, % (concentration not given with the values) | actives 0.23% (n = 360,000) | AID 624464; in the data active means potentiation above about 50%; inconclusive means mostly about 30% to 49%
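D2 cells co-treated with compound plus 50 nM dopamine (EC20) for 90 min at 37 deg C to detect potentiation. Beta-arrestin recruitment was read as enzyme-fragment luminescence after 1 h at ambient temperature. Full response was set by 57 uM dopamine.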
D2 PAM-2 = positive allosteric modulators of human D2 dopamine receptor; actives 0.34% (n = 340,000); AID 485347; P14416; potentiation, % at 10 µM; HEK293 T-REx D2, calcium flux, EC20 dopamine potentiation;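 active means potentiation over 3 SD above the plate norm, cut at about 30% in these data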; further: 0% is about no effect
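Potentiation of an EC20 dopamine calcium response measured kinetically over 180 s, after a preceding 180 s compound-only read flagging agonists. Cells: inducible Hek293 Trex D2 line, 4000/well, cultured overnight at 30 C before dye loading.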
D2 ag-1 = agonists of human D2 dopamine receptor (beta-arrestin); P14416; DiscoveRx PathHunter D2 beta-arrestin, luminescence, 90 min; 100% = 57 uM dopamine signal; activation, % (test concentration not listed); actives 0.084% (n = 360,000); in the data active means activation above about 40%; inconclusive means between about 15% and that limit
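DiscoveRx PathHunter D2 beta-arrestin cells (2,100/well) attached overnight, then compound-stimulated 90 min at 37 C in HBSS/10 mM HEPES/0.1% Tween-20 buffer; beta-galactosidase complementation read by luminescence after 1 h at ambient temperature. Dopamine 57 uM final (EC100) as control.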
D2 ag-2 = D2 dopamine receptor (human) agonism; P14416; HEK293 T-REx D2 cells, calcium flux agonist mode; activation, % at 2 µM; actives 0.53% (n = 340,000);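 active means activation over 3 SD above normal in the single-dose calcium agonist read, cut at about 30% in these data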; further: 0% is about no effect
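Agonism is scored from calcium flux in a force-coupled, inducible HEK293 cell line expressing D2, read kinetically for 180 s after compound addition against dopamine controls.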
* = called active by the depositor.

For Cc1oc(-c2cccs2)nc1CN1CCC(C(=O)N2CCCC2)CC1 the results were D2 antagonist 23, D2 PAM-1 -11, D2 PAM-2 -10, D2 ag-1 -4 and D2 ag-2 -2.
O=C(c1ccc2c(c1)OCCO2)N(Cc1cccnc1)c1nc2ccc(F)cc2s1 was read as D2 PAM-2 -8 and D2 ag-2 0.
`Cc1ccc(/C(N)=N/OC(=O)c2cc(-c3ccccc3)nc3ccccc23)cc1` gave D2 antagonist -4, D2 PAM-1 -3, D2 PAM-2 2, D2 ag-1 -4 and D2 ag-2 0.
`O=C1c2cccc3c(N4CCCCC4)ccc(c23)C(=O)N1c1ccc(O)cc1` gave D2 antagonist 29, D2 PAM-1 -6, D2 PAM-2 -4, D2 ag-1 1 and D2 ag-2 66*.
`COC(=O)c1c(NC(=O)C(C)C)sc2c1C(C(=O)OC)CC2` (stereo not drawn) gave D2 antagonist 0, D2 PAM-1 -7, D2 PAM-2 47*, D2 ag-1 -3 and D2 ag-2 0.
`CN(CCNC(=O)C1CCC(=O)N(Cc2cccc(F)c2)C1)CCc1ccccc1` (stereo not drawn) gave D2 antagonist 1, D2 PAM-1 -26, D2 PAM-2 -10, D2 ag-1 0 and D2 ag-2 23.
COc1cc(OC)c(-c2c3cc(O)c(=O)cc-3oc3cc(O)c(O)cc23)cc1OC was read as D2 antagonist -96, D2 PAM-1 -39, D2 PAM-2 -14, D2 ag-1 -14 and D2 ag-2 148*.
For COCCN(C(=O)CCC(=O)Nc1cc(C)on1)C(C(=O)NC(C)(C)C)c1ccc(OC)cc1 (stereo not drawn) the results were D2 antagonist 10, D2 PAM-1 -2, D2 PAM-2 -20, D2 ag-1 -10 and D2 ag-2 8.
Screening CCCCOc1ccc(-c2nc(-c3cccnc3)no2)cc1 returned D2 antagonist 34*, D2 PAM-1 -7, D2 PAM-2 -6, D2 ag-1 -1 and D2 ag-2 0.
`NNC(=O)c1ccc(COCC(F)(F)F)cc1` gave D2 antagonist 53*, D2 PAM-1 -5, D2 PAM-2 1, D2 ag-1 -1 and D2 ag-2 0.
Screening CCOc1ccc(N2CC(C(=O)NCCc3ccc(S(N)(=O)=O)cc3)CC2=O)cc1 (stereo not drawn) returned D2 antagonist 38*, D2 PAM-1 -6, D2 PAM-2 14, D2 ag-1 -2 and D2 ag-2 1.
For CCCN1CCN(CCNC(=O)Nc2cc(Cl)c(OC)cc2OC)CC1 the results were D2 PAM-2 -21 and D2 ag-2 0.
N#CCSc1ncccc1-c1nc2ccccc2[nH]1 was read as D2 antagonist 14, D2 PAM-1 -4, D2 PAM-2 37*, D2 ag-1 -1 and D2 ag-2 1.
Screening CCOc1ccc(Cn2c(CNS(=O)(=O)c3ccc(C(C)(C)C)cc3)nc3cccnc32)cc1 returned D2 PAM-2 3 and D2 ag-2 1.
Screening CC(C)(C)C(=O)NC(=S)NNC(=O)c1ccncc1 returned D2 antagonist 12, D2 PAM-1 -2, D2 PAM-2 -7, D2 ag-1 -1 and D2 ag-2 -1.
`Cc1nc2ccc(S(=O)(=O)N(CC(=O)Nc3cccc(Cl)c3)Cc3ccccc3)cc2s1` gave D2 PAM-2 12 and D2 ag-2 0.
Screening COc1ccc(CNC(=O)NCc2ccc(OC)c(OC)c2)cc1OC returned D2 antagonist 3, D2 PAM-1 1, D2 PAM-2 -8, D2 ag-1 -4 and D2 ag-2 0.
COc1ccccc1N1CCN(C2CCCC(C)C2)CC1 (stereo not drawn) was read as D2 antagonist 34*, D2 PAM-1 -23, D2 PAM-2 -22, D2 ag-1 -2 and D2 ag-2 0.
CCN(CC)CCNC(=S)Nc1ccc2nc3n(c(=O)c2c1)CCCCC3 was read as D2 antagonist -13, D2 PAM-1 -4, D2 PAM-2 -5, D2 ag-1 -3 and D2 ag-2 1.
For COc1ccc(CCC(C)NCc2ccccc2OC)cc1 (stereo not drawn) the results were D2 antagonist -16, D2 PAM-1 -2, D2 PAM-2 -7, D2 ag-1 -6 and D2 ag-2 1.
`CCOc1ccc2ccccc2c1/C=N\NC(=O)OC` gave D2 antagonist -1, D2 PAM-1 -20, D2 PAM-2 -3, D2 ag-1 0 and D2 ag-2 -1.
For Cc1cc(=O)oc2c3c(cc(OCC(=O)NC(Cc4ccc(Cl)cc4)C(=O)O)c12)OC(C)(C)CC3 (stereo not drawn) the results were D2 antagonist 36*, D2 PAM-1 -6, D2 PAM-2 -2, D2 ag-1 4 and D2 ag-2 -1.
`CSc1cccc(N2C(=O)N(CC(=O)NCc3ccccc3Cl)c3ccccc3S2(=O)=O)c1` gave D2 PAM-2 16 and D2 ag-2 1.
`COc1cc(NC(=O)CCCC(=O)OCC(F)(F)C(F)F)nc(OC)n1` gave D2 antagonist 52*, D2 PAM-1 10, D2 PAM-2 6, D2 ag-1 0 and D2 ag-2 -1.
For Cc1noc(-c2ccc(NCc3ccccc3)c([N+](=O)[O-])c2)n1 the results were D2 PAM-2 0 and D2 ag-2 1.
For Cc1cccc(/C(N)=N/OC(=O)c2ccc(Br)o2)c1 the results were D2 antagonist 6, D2 PAM-1 65*, D2 PAM-2 4, D2 ag-1 inconclusive and D2 ag-2 0.
Screening CC(NC(=O)c1cccs1)C(c1cccs1)N1CCN(c2ccccc2)CC1 (stereo not drawn) returned D2 antagonist 7, D2 PAM-1 -4, D2 PAM-2 55*, D2 ag-1 0 and D2 ag-2 0.
Cc1ccc(C(=O)NCC(C)(C)O)cc1 was read as D2 antagonist 38*, D2 PAM-1 -2, D2 PAM-2 19, D2 ag-1 -2 and D2 ag-2 0.
For COc1ccc(C(CNC(=O)c2ccc(NS(=O)(=O)c3ccc4c(c3)OCCO4)cc2)N(C)C)cc1 (stereo not drawn) the results were D2 antagonist 31*, D2 PAM-1 -40, D2 PAM-2 -14, D2 ag-1 -4 and D2 ag-2 0.
For COc1cccc(NC(=O)CN(c2cccc(OC)c2)S(C)(=O)=O)c1 the results were D2 antagonist 38*, D2 PAM-1 1, D2 PAM-2 -7, D2 ag-1 -4 and D2 ag-2 1.
Screening O=C(Nc1nnc(-c2ccccc2)o1)c1nc2ccccc2s1 returned D2 antagonist 8, D2 PAM-1 -18, D2 PAM-2 -11, D2 ag-1 -12 and D2 ag-2 44*.
CCOC(=O)c1cc(S(=O)(=O)N2CCN(c3cc(Cl)ccc3C)CC2)[nH]n1 was read as D2 PAM-2 10 and D2 ag-2 -2.
COc1ccc(C)cc1NC(=S)NC(C)c1ccc(OC)c(OC)c1 (stereo not drawn) was read as D2 antagonist -11, D2 PAM-1 53*, D2 PAM-2 -2, D2 ag-1 0 and D2 ag-2 1.

Source: PubChem BioAssay (National Center for Advancing Translational Sciences (NCATS))
